This is part of a sample that, as a whole, favours compounds with a hit. Of some 79,000 tested, about 15% had one in any assay. The source made the active and inactive calls. No stated cut-off is given here; in the data, active means growth inhibition above about 70%; inactive means the rest.
Key:
[1] = NCI Yeast Anticancer Drug Screen. Data for the rad52 strain (AID 147);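 further: 0% = growth of vehicle-treated control cultures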; details: S. cerevisiae rad52 mutant growth inhibition, stronger effect = higher value
In short: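 Here a repair-compromised yeast strain receives each compound; its growth is then quantified and normalised to vehicle-only controls.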

[2] = NCI Yeast Anticancer Drug Screen. Data for the wt1 strain (AID 149);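 further: 0% = growth of vehicle-treated wt1 cultures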; details: S. cerevisiae wt1 strain (SPY 50644) growth inhibition, stronger effect = higher value
In short: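 Compounds are added to wt1 yeast cultures. Growth is then measured. Inhibition is expressed relative to vehicle-treated controls.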

[3] = NCI Yeast Anticancer Drug Screen. Data for the rad50EPP+ strain (AID 151);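 further: 0% = growth of vehicle-treated control cultures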; details: S. cerevisiae rad50 mutant strain, stronger effect = higher value
In short: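 Read-out is yeast growth inhibition relative to vehicle; cells used were the rad50EPP+ strain.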

[4] = NCI Yeast Anticancer Drug Screen. Data for the mgt1 strain (AID 153); details: S. cerevisiae mgt1 mutant growth inhibition, stronger effect = higher value
In short: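 Measured: inhibition of mgt1 yeast growth by compound, normalized to vehicle-treated cultures.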

[5] = NCI Yeast Anticancer Drug Screen. Data for the rad50 strain (AID 155);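 further: 0% = growth of vehicle-only cultures of the same strain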; details: S. cerevisiae rad50 strain growth inhibition, stronger effect = higher value
In short: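 Inhibition values express reduced yeast growth in compound-treated cultures relative to vehicle-treated controls.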

[6] = NCI Yeast Anticancer Drug Screen. Data for the mec2-1 strain (AID 157); details: S. cerevisiae mec2-1 strain, stronger effect = higher value
In short: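 Using mec2-1 yeast: add compound, measure growth, express inhibition versus vehicle-treated cultures.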

[7] = NCI Yeast Anticancer Drug Screen. Data for the rad14 strain (AID 159);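 further: 0% = growth of vehicle-treated control cultures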; details: S. cerevisiae rad14 strain growth inhibition, stronger effect = higher value
In short: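 A mutant yeast strain defective in DNA damage repair is treated with compound; inhibition of its growth is scored against untreated, vehicle-exposed cultures.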

[8] = at 5.0 µM (retest, dose inferred, filed as 0.5)
[9] = at 50.0 µM (retest, dose inferred, filed as 5.0)

Measured: growth inhibition

O=C(NC(N1CCN(c2cc3c(cc2F)c(=O)c(C(=O)O)cn3C2CC2)CC1)(C(F)(F)F)C(F)(F)F)c1ccccc1
inactive: [1]; at 1.2 µM -2% | [1]; at 3.7 µM 1% | [1]; at 11.0 µM 17% | [2]; at 1.2 µM -2% | [2]; at 3.7 µM -3% | [2]; at 11.0 µM -1% | [2]; at 33.0 µM 8% | [2]; at 100.0 µM 40% | [3]; at 1.2 µM -2% | [3]; at 3.7 µM -1% | [3]; at 11.0 µM 4% | [3]; at 33.0 µM 27% | [3]; at 100.0 µM 40% | [4]; at 1.2 µM -1% | [4]; at 3.7 µM -2% | [4]; at 11.0 µM -2% | [4]; at 33.0 µM 6% | [4]; at 100.0 µM 42% | [5]; at 1.2 µM -1% | [5]; at 3.7 µM 5% | [5]; [8] -1% | [5]; at 11.0 µM 19% | [5]; at 50.0 µM 46.8% | [6]; at 1.2 µM -2% | [6]; at 3.7 µM -3% | [6]; [8] 3% | [6]; at 11.0 µM 0% | [6]; at 33.0 µM 35% | [6]; [9] 35% | [6]; at 50.0 µM -19.2% | [6]; at 100.0 µM 67% | [7]; at 1.2 µM -2% | [7]; at 3.7 µM -1% | [7]; at 11.0 µM 2% | [7]; at 33.0 µM 19% | [7]; at 100.0 µM 44%
active: [1]; at 33.0 µM 90% | [1]; at 100.0 µM 90% | [5]; at 33.0 µM 88% | [5]; [9] 96% | [5]; at 100.0 µM 91%
